Experimental data as given in ChEMBL document CHEMBL3988442, “University of Dundee, Small-Polar-MMV Screening Library” (2021).
Screen size: about 38,000 compounds; about 1,200 (3.2%) showed an effect of 50% or more. The median lay at about -58%. The entries come from a sample that favours strong results as a whole.

The molecules below were run on Plasmodium falciparum (assay: Calibr Malaria Delayed Death Assay SOP). Details: concentration 4.99e-06 (unit not given; other assays of the set use mol/L).
Assay type: functional, organism-based
Set-up: scale not given: in the data most compounds retested in dose-response had high values

Row | SMILES | Percent Effect [%]
1 | O=C(CCc1ccccn1)NC1CCCN(C2Cc3ccccc3C2)C1 (stereo unspecified) | 9.867
2 | CCC(CNC(=O)c1ccccn1)N1CCc2ccccc2C1 (stereo unspecified) | 22.7
3 | COc1ccc(CNC(C)c2cccc(Br)c2)c(OC)c1OC.Cl (stereo unspecified) | 66.18
4 | Cc1ccc(C)c(S(=O)(=O)N2CCN(C)C3(CCC(=O)N(C)CC3)C2)c1 (stereo unspecified) | -116.8
5 | COCC(=O)N1C[C@H](N(C)Cc2cncnc2)[C@H]2OCCC[C@H]21 | -24
6 | CC(C)CNC(=O)c1cccc(Oc2ccc3nncn3n2)c1 | -53.64
7 | CCN1CCN(C2CCN(Cc3ncc(C(C)(C)C)o3)CC2)C1=O | 51.71
8 | N#Cc1cccc(CNCCC(=O)N2CCc3sccc3C2)c1 | 18.53
9 | CCn1ccc(NS(=O)(=O)c2cccc(COC)c2)n1 | -78.42
10 | O=C(CN(CC(O)c1ccc(F)cc1)C1CC1)Nc1cccnc1 (stereo unspecified) | -24.09
11 | Fc1ccc(CC2CCN(Cc3nccs3)CC2)cc1 | 0.00383
12 | Cc1cccc(NC(=O)c2ccc(-n3cncn3)nn2)n1 | -82.38
13 | CC(C)Nc1ncnc2c1CCN(C(=O)CC1CCCC1)CC2 | -30.46
14 | COc1ccc(C(CC(=O)O)NC(=O)CCc2cccs2)cc1OC (stereo unspecified) | -100.1
15 | COCCCC1CCN([C@@H]2c3ccccc3C3(CCNCC3)[C@H]2O)CC1 | 36.42
16 | CCOc1ccccc1NC(=O)NCCc1ccoc1 | -120.2
17 | CCOC[C@@H]1CC[C@H]2[C@H](CCN2C(=O)c2ccncc2F)O1 | -16.41
18 | Cc1nccn1CCC1CCCCN1C(=O)c1ccc2[nH]nnc2c1 (stereo unspecified) | -19.01
19 | CCOc1ccc(NC(C)C(=O)Nc2cc(C)no2)cc1 (stereo unspecified) | -61.09
20 | COc1cccc(-c2n[nH]cc2CNCC2CCS(=O)(=O)C2)c1 (stereo unspecified) | -56.98
21 | CC(C)(C)n1cc(C2=CCN(CCN3CCCCCC3)CC2)cn1 | 70.18

Row | SMILES | Percent Effect [%]
22 | COCCN1CC[C@@H]2CN(Cc3cccnc3OC)C[C@@H]2C1.O=C(O)C(F)(F)F.O=C(O)C(F)(F)F | -74.35
23 | C[C@@H]1CN(C2(C(=O)N3CCSCC3)Cc3ccccc3C2)C[C@H](C)O1 | -246.9
24 | Cc1nc(CCC(=O)NCC(N)=O)cc(C2CCNCC2)n1 | -86.52
25 | COc1ccc(C2(NC(=O)c3ccc(=O)n(C)n3)CCCC2)cc1 | -78.19
26 | COc1ncccc1C(Cc1ccsc1)NC(=O)Cn1cccnc1=O (stereo unspecified) | -43.2
27 | Cc1nc(NC2CCS(=O)(=O)CC2)cc(C2CCCNC2)n1 (stereo unspecified) | -36.14
28 | CC(=O)NCCC1CCCCN1S(=O)(=O)c1cccc(C#N)c1 (stereo unspecified) | -38.39
29 | O=C(N[C@@H]1CCCNC1)C1(Oc2ccc(Cl)cc2)CCNCC1 | -19.49
30 | CC(C)NC(=O)N1CCCC2(CC(C(=O)Nc3ccccc3)=NO2)C1 (stereo unspecified) | -67.17
31 | CNC(=O)CN(C)CC1(c2ccc(Br)cc2)CC1 | 20.85
32 | CC(=O)N(c1ccc(F)cc1)c1nc(CN2CCCC2C(C)C)cs1 (stereo unspecified) | 89.73
33 | CC(C)CN1CCCC1c1ccc(C(=O)Nc2cn(C)nn2)s1 (stereo unspecified) | 51.14
34 | COc1ccc(C[C@H]2CN(Cc3ccoc3)CC[C@H]2OC)cc1.O=C(O)C(F)(F)F | 74.09
35 | Cc1ccsc1C(O)CNC(=O)Cc1ccc(F)cc1 (stereo unspecified) | -29.72
36 | CCc1cc(NCCc2cccnc2)n2nc(C)c(C)c2n1 | -66.72
37 | CCCN1CCC(NCc2ccncc2)CC1 | -53.14
38 | CNS(=O)(=O)C1CCN(c2cc(C(C)C)nc(C(C)C)n2)C1 (stereo unspecified) | -29.56
39 | Cc1ccc(CN2CC[C@H]3OCC[C@@]3(C(=O)N3CCCO3)C2)o1.O=C(O)C(F)(F)F | -80.01
40 | CCC(O)CN1CCN(C(=O)c2cccc3c2OCC(=O)N3)CC1 (stereo unspecified) | -136.7
41 | COc1ccc(CN2CC(O)CN(C(=O)OCC(C)C)CC2=O)cc1 (stereo unspecified) | -72.03
42 | CN(C)[C@@H]1CCN(S(C)(=O)=O)[C@H]1Cc1ccccc1 | 16.37

Row | SMILES | Percent Effect [%]
43 | Clc1ccccc1C1(c2ccnc(-c3ncccn3)n2)CCNCC1 | -58.98
44 | CC(O)CN1CCC(CN(C)Cc2cc(F)cc3cccnc23)CC1 (stereo unspecified) | 86.77
45 | COCc1n[nH]/c(=N/C(=O)COc2cnc(C)cc2O)s1 | -11.35
46 | CN(Cc1ccco1)[C@@H]1CN(Cc2ccc(F)cc2)[C@@H]2CCCO[C@H]12.O=C(O)C(F)(F)F.O=C(O)C(F)(F)F | 54.29
47 | Cc1ccc2[nH]c(-c3cn(C4CCNCC4)nn3)nc2c1C | 85.1
48 | Cc1noc(C)c1CN1C[C@@H]2CCCO[C@@H]2[C@H](Nc2ccccn2)C1.O=C(O)C(F)(F)F.O=C(O)C(F)(F)F | -37.64
49 | CCC(CNC(=O)CNC(C)=O)Oc1cccc(F)c1 (stereo unspecified) | 84.82
50 | CCSc1ncc(CN2CCC(O)(CN3CCOCC3)C(C)(C)C2)cn1 (stereo unspecified) | 16.41
51 | C[C@]1(O)CCN(Cc2cccnc2)C[C@@H]1Oc1cccc(F)c1 | 9.643
52 | CC(C)NC(=O)N1CCN(C(=O)NC(C)C)CC2(CNC(=O)C2)C1 | -54.94
53 | O=C(NCCNC1CCN(c2nccs2)CC1)c1cccs1 | -27.34
54 | COCCN1C(=O)CC[C@@H]2[C@H]1CCN2S(=O)(=O)c1cccs1 | -44.47
55 | CC1CN(CC2CCCCC2)CCN1c1ccc2nncn2n1 (stereo unspecified) | 13.91
56 | Fc1ccccc1C1NCCc2cc3c(cc21)OCCO3 (stereo unspecified) | -25.34
57 | Cc1ncsc1-c1nnc(C2CCN(Cc3ccccc3Cl)CC2)o1 | -108
58 | CCN1CCN(c2ccc(F)cc2C(C)NCc2cscn2)CC1 (stereo unspecified) | 80.23
59 | Cc1nc(CN2CC[C@H](OCC3CC3)[C@@H]2Cc2cccnc2)cs1.O=C(O)C(F)(F)F.O=C(O)C(F)(F)F | 60.39
60 | Fc1cccc(OC2CCN(CCn3cc4ccccc4n3)CC2)c1 | -79.08
61 | CN(Cc1ccccc1)c1ncccc1CNC1CN2CCC1CC2 (stereo unspecified) | 62.39
